Results from PubChem BioAssay AID1347147 (National Center for Advancing Translational Sciences (NCATS), 2019).
Inconclusive results are not listed. A number with no mark means an inactive call. Calls of active or inactive are those of the source. Calls come from the whole dose curve; as a rule, active = well fitted inhibition curve with a large enough effect; inconclusive = small, poorly fitted or top-dose-only effect; inactive = no such curve, though single readings can be large or run the other way.

target: N-terminal Xaa-Pro-Lys N-methyltransferase 1 (Homo sapiens) (UniProt Q9BV86); test: qHTS Assay for Inhibitors of N-terminal methyltransferase 1 (NTMT1): MTaseGlo Confirmatory Screen, Round 2; settings: NTMT1 enzyme, MTase-Glo SAH luminescence; series mostly up to 57.4 µM; activity change, negative = inhibition: at the top concentration
Text: Assay Submitter (PI): Rong Huang Ph.D, Purdue University, West Lafayette, IN 47907
The N-terminal methytransferase 1 is the first methyltransferase that methylates protein alpha-N-amines and plays an important role in regulating cell mitosis, chromatin interactions and DNA repair. It is observed to be over-expressed in various cancer patient tissues like malignant melanoma and colorectal cancer tissues. Knockdown of NTMT1 in cancer cells causes cell mitotic defects and enhances sensitivity to DNA damaging chemotherapeutics. […] These critical cellular processes in which NTMT1 is implicated, coupled with emerging links to cellular dysfunction, strengthen the inference that NTMT1 is a compelling novel anticancer target. Progress have been made in understanding the molecular properties of NTMT1 and the biological consequences of protein alpha-N-terminal methylation, but there are no specific small molecule probes available for NTMT1 to fully characterize its MTase activity. To address this unmet need, a panel of assay is created and established to enable quantitative high-throughput screening (qHTS) for novel, potent, and selective small molecule NTMT1 inhibitors. Two orthogonal qHTS that use different reagents (ThioGlo vs. MTaseGlo) are developed for primary robotic screening against the NCATS chemical library of more than 400,000 small molecules. Identified inhibitors are reacquired, validated, and further characterized.
MTaseGlo Assay is a luminescence screen that measure the activity of methyltransferases based on the reaction product S-adenosyl homocysteine (SAH). The substrate SAM is converted to SAH upon enzyme activation. MTase-Glo reagent and detection solution convert SAH to ATP and measure the light from the luciferase reaction.
Early Translation Branch (ETB)
National Center for Advancing Translational Sciences (NCATS)
National Institute of Health (NIH)
NTMT1 enzyme, substrate SPKRIA, control peptide RCC1-6 is provided by the Huang laboratory.
In brief, 3 µL of enzyme mixture (final concentrations of 125 nM and 100 µM for NTMT1 and SAM, respectively) into all wells of a 1,536-well solid-bottom white plate (Greiner Bio One, Monroe, NC). 23 nL of DMSO or Ac-RCC1-10 (final concentration range 234 nM to 143 microM) was transferred via Wako Pin-tool (Wako Automation, Richmond, VA) and incubated (RT) for ~15 minutes. Next, 1 µL of substrate (final concentration 1 µM) or buffer was dispensed, and the reaction proceeded for 30 minutes (RT, protected from light) followed by a 1 microL addition of [5X] MTase-Glo Reagent(R). Samples were incubated (RT, protected from light) for 30 minutes to allow for SAH to be converted to ADP, followed by a 5 microL addition of [1X] MTase-Glo Detection Solution(R) to allow for ADP to be converted to ATP, which was then detected with a luciferase reaction. Samples were centrifuged for 15 seconds at 1,000 RPM's, followed by a RT incubation for 30 minutes. Plates were then read using Luminescence optics on a ViewLux detector. Data were normalized to no-enzyme (0% activity) and no-inhibitor (DMSO; 100%) controls, and the resulting percent inhibition data were fitted to a 4-parameter Hill equation using Graphpad Prism.
Potency is the fitted concentration of half-maximal effect.

Sequence of N-terminal Xaa-Pro-Lys N-methyltransferase 1 (Homo sapiens) (Q9BV86 whole entry, looked up): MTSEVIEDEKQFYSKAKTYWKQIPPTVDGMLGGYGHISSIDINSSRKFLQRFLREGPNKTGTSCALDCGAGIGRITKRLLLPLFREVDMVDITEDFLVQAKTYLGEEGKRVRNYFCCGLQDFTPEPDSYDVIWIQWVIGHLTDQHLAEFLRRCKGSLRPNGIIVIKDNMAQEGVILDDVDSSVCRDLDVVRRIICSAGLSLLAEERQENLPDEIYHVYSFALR

| SMILES | activity change, negative = inhibition | Potency |
| --- | --- | --- |
| Cc1nnc(SCC2=C(C(=O)O)N3C(=O)[C@@H](NC(=O)Cn4cnnn4)[C@H]3SC2)s1 | -2.31% | – |
| CC1=C(\C=C/C(C)=C/C=C\C(C)=C\C(=O)O)C(C)(C)CCC1 | -22.4% | – |
| CC[C@H](C)n1cc(C)c2c(C(=O)NCc3c(C)cc(C)[nH]c3=O)cc(-c3ccc(N4CCNCC4)nc3)cc21 | -3.32% | – |
| O=c1c(-c2ccc(O)cc2)coc2cc(O)cc(O)c12 | -10.5% | – |
| NC[C@@H]1O[C@H](c2ccccc2)Cc2c1ccc(O)c2O | -10.2% | – |
| CC[n+]1c(/C=C/C=C2/N(C)c3ccccc3C2(C)C)sc2ccccc21 | – | 14.1 µM (active) |
| Oc1ccc2ccccc2c1SSc1c(O)ccc2ccccc12 | -14.1% | – |
| Clc1ccc(N2CCN(Cc3c[nH]c4ncccc34)CC2)cc1 | -5.18% | – |
| C[C@](Cc1ccc(O)c(O)c1)(NN)C(=O)O | -4.63% | – |
| CN=c1nc(-c2ccccc2)n(-c2ccccc2)s1 | – | 1 µM (active) |
| COc1ccc(C(=O)/C(Cc2cc(OC)c(OC)c(OC)c2)=C(\C(=O)O)c2ccc3c(c2)OCO3)cc1 | -0.396% | – |
| O=c1oc(Cl)c(Cl)c2ccccc12 | -8.27% | – |
| C=CCN1CCc2c(cc(O)c(O)c2Br)[C@@H](c2ccccc2)C1 | -14.3% | – |
| CCCCCCCCCCCCCCCCCC(=O)OC(CC(=O)O)C[N+](C)(C)C (stereo not given) | -7.72% | – |
| CC(C)NCC(O)c1ccc(O)c(O)c1 (stereo not given) | -1.85% | – |
| CNC(=O)c1cnn(-c2nc(N)c3ncn([C@@H]4O[C@H](CO)[C@@H](O)[C@H]4O)c3n2)c1 | 4.02% | – |
| O=C(Nc1ccc([N+](=O)[O-])cc1Cl)c1cc(Cl)ccc1O | -11% | – |
| c1ccc(CN2CCC3(CCCc4ccccc43)CC2)cc1 | -6.98% | – |
| COc1cc2nc(N3CCCN(C)CC3)nc(N3CCN(C)CC3)c2cc1OC | 16.4% | – |
| CC(CN1c2ccccc2Sc2ccccc21)N(C)C (stereo not given) | -1.58% | – |

| SMILES | activity change, negative = inhibition | Potency |
| --- | --- | --- |
| Clc1nccc2c1ccc1ccccc12 | -14.2% | – |
| Cn1ncc(S(=O)(=O)Cc2ccccc2)c(Br)c1=O | -13.5% | – |
| C/C(=C\CNc1ncnc2c1ncn2[C@@H]1O[C@H](CO)[C@@H](O)[C@H]1O)CO | 54.8% | – |
| Nc1nc(Cl)nc2c1ncn2[C@@H]1O[C@H](CO)[C@@H](O)[C@@H]1F | 2.41% [at 115 µM] | – |
| CCN1C(=O)C=CC1=O | -8.72% | – |
| Oc1ccccc1O | -6.44% | – |
| CC(C)(C)c1ccc(S(=O)(=O)/C=C\C#N)cc1 | -10.1% | – |
| CCOC(=O)c1cnc2c(cnn2CC)c1NN=C(C)C | -8.57% | – |
| O=C(/C=C/c1ccc(O)cc1)c1ccc(O)cc1O | -20.7% | – |
| N[C@@H](Cc1c[nH]c2ccc(O)cc12)C(=O)O | – | inactive |
| Oc1cc2c(cc1O)CN(C(=S)NCCc1ccc(Cl)cc1)CCC2 | -11.8% | – |
| O=[N+]([O-])c1ccc(CNc2nc(NCc3cccc(C(F)(F)F)c3)nc3nc[nH]c23)cc1 | -16.1% | – |
| Nc1ccc(CCNc2ncnc3c2ncn3C2OC(CO)C(O)C2O)cc1 (stereo not given) | -13.4% | – |
| Cc1cc2nc3c(=O)[nH]c(=O)nc-3n(C[C@H](O)[C@H](O)[C@H](O)COP(=O)(O)OP(=O)(O)OC[C@H]3O[C@@H](n4cnc5c(N)ncnc54)[C@H](O)[C@H]3O)c2cc1C | 756% [at 28.7 µM] | – |
| S=C(Nc1ccccc1)Nc1nccs1 | -10.3% | – |
| CSc1ccc2c(c1)N(CCC1CCCCN1C)c1ccccc1S2 (stereo not given) | -5.29% | – |
| Nc1nc(=S)c2ncn([C@H]3O[C@@H](CO)[C@@H](O)[C@@H]3O)c2[nH]1 | 0.577% [at 28.7 µM] | – |
| Nc1nc(Cl)nc2c1ncn2[C@@H]1O[C@H](COP(=O)(O)OP(=O)(O)OP(=O)(O)O)[C@@H](O)[C@H]1O | 102% | – |
| N#C/C(=C\c1ccc(O)c(O)c1)C(=O)NCCc1ccccc1 | -3.64% | – |
| COc1ccc(/C=C2\COc3ccc(C)cc3C2=O)cc1O | -3.92% | – |
